From PubChem
RE007 growth inh: qHTS Assay for Inhibitors of the HIV-1 protein Vpr; hit rate 0.21% among 360,000; S. pombe RE007 Vpr strain, BacTiter-Glo ATP luminescence, 24 h; Potency, µM (series often up to 92.2 µM), without a hit: top-dose activity change, negative = less growth, hits mostly inhibitors; active = well fitted falling curve with a large enough effect; inconclusive = small, poorly fitted or top-dose-only effect; inactive = no such curve, though single readings can be large or run the other way; note: nearly all actives have a fitted effect of over 50% in size
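Fission yeast strain RE007, carrying one chromosomally integrated HIV-1 vpr copy, was seeded at OD 0.01 in PMG+AL medium with 23 nL pinned compound. After 24 h at 30 °C and 99% humidity, viability was read by BacTiter-Glo luminescence.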
TbPYK inhibitor: qHTS of Trypanosoma Brucei Inhibitors; TbPYK enzyme, Kinase-Glo Plus ATP luminescence, 45 min; hit rate 0.12% among 410,000; pyruvate kinase (Trypanosoma brucei), Q57TT1; Potency, µM (series often up to 76.8 µM), for the others: top-dose activity, negative = inhibition, most hits filed as inhibitors; AID 624173, 2012; note: nearly all actives have a fitted effect of over 50% in size
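Glycolytic pyruvate kinase of T. brucei was incubated with substrate, test compound and 130 uM ADP for 45 minutes at room temperature. Luminescent Kinase-Glo Plus signal was measured after 10 minutes.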
FBPA Giardia inh: qHTS Assay for Inhibitors of Fructose-1,6-bisphosphate Aldolase from Giardia Lamblia; AID 2451, 2010; Potency, µM (top dose mostly 59.6 µM), for the others: at the top dose activity, negative = inhibition, usual class: inhibitors; purified Giardia FBPA; A8B2U2; hit rate 0.71% among 290,000; note: nearly all actives have a fitted effect of over 55% in size
Target sequence (A8B2U2 whole entry, looked up): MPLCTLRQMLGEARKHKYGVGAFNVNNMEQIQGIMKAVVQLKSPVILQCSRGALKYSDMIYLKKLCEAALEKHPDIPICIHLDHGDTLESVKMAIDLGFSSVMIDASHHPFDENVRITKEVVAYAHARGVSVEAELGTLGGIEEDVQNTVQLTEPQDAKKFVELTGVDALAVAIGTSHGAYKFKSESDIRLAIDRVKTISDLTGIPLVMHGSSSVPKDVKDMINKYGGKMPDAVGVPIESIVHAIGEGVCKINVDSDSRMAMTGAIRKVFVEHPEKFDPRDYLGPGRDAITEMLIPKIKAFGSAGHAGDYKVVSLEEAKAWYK
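Giardia FBPA (40 nM reagent) was preincubated 10 min at RT with compound (up to 57.5 uM final), then substrate plus GAPDH/TPI/NAD/arsenate coupling system with diaphorase/resazurin was added; resorufin fluorescence (525/598 nm) was read after 20 min.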
LmPK inh: qHTS Assay for Inhibitors of Leishmania Mexicana Pyruvate Kinase (LmPK) | Q27686 | hit rate 0.37% among 290,000 | purified LmPK, Kinase-Glo ATP luminescence, 1 h | Potency, µM (series often up to 57.5 µM), for inactives: top-dose activity change, negative = inhibition, hits mostly inhibitors
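qHTS format; LmPK 0.1 nM; substrates PEP 0.5 mM and ADP 0.1 mM. One-hour room-temperature incubation, then coupled luciferase luminescence; 0.5 nM enzyme wells mark activation.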
Sm TGR inh: qHTS Assay for the Inhibitors of Schistosoma Mansoni Peroxiredoxins. Schistosoma mansoni thioredoxin glutathione reductase (TGR), Q962Y6. purified TGR, DTNB reduction, TNB absorbance 405 nm. Potency, µM (doses to about 114 µM), for the others: at the highest dose activity change, negative = inhibition, hits mostly inhibitors. hit rate 3% among 360,000. AID 485364, 2010; note: nearly all actives have a fitted effect of over 60% in size
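TGR 20 nM + NADPH 100 uM (dispensed conc.), cpd preinc 15 min RT; start with NADPH (500 uM addition) then DTNB (15 mM addition). Kinetic TNB absorbance, 405 nm filter. Four-parameter Hill fit across titration.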
* = called active by the depositor; ? = inconclusive; . = not tested or not shown; ! = a repeat was not active; [ ] = remark or other dose. Most compounds without a hit are left out; they make up all but 3.3% or so of the library. Unless noted, calls come from the whole dose curve; as a rule, active = well fitted curve in the direction sought with a large enough effect; inconclusive = small, poorly fitted or top-dose-only effect, or another doubt; inactive = no such curve, though single readings can be large; an effect the other way counts as inactive or inconclusive. % is set by controls: 0 for no effect and ±100 for the full control effect; potency is the fitted concentration of half-maximal effect.

SMILES	RE007 growth inh	TbPYK inhibitor	FBPA Giardia inh	LmPK inh	Sm TGR inh
Cc1ccc2c(C(=O)CN3CCCCC3CCO)c(C)[nH]c2c1 (configuration not stated)	-1.6%	7.2%	-23.0%	-0.4%	?
COc1cccc(N=CC2=C(O)CCCC2=O)c1	39.8µM*	3.1%	2.6%	0.3%	-1.8%
O=C(O)COc1ccc2c(c1)O/C(=C\c1ccco1)C2=O	15.0%	-21.5%	-1.5%	-8.0%	22.4µM*
N#CC1=C(N)C(C#N)(C#N)[C@H](c2ccncc2)[C@H]2CC3(CC=C12)OCCO3	3.5%	-4.3%	?	5.3%	79.4µM*
O=C(Nc1ncc2c(n1)CC(c1ccco1)CC2=O)c1ccco1 (configuration not stated)	-22.0%	-5.2%	-8.0%	-1.3%	20µM*
COCCn1c(C)cc(O)c(C(c2ccccc2)N2CCN(c3ccccc3)CC2)c1=O (configuration not stated)	.	-4.8%	.	.	4.47µM*
C/[N+]([O-])=C\c1coc2ccccc2c1=O	-2.9%	0.2%	-1.1%	-5.2%	-4.1%
C#CCOCCOCCOCCNc1nc(N2CCN(C(=O)[C@H]([C@@H](C)CC)n3cc([C@@H](N)Cc4ccc(O)cc4)nn3)CC2)nc(N2CCN(C(=O)[C@H](CCCCN)n3cc([C@@H](N)CO)nn3)CC2)n1	.	.	-22.8%	1.0%	20µM*
CCOc1ccc(CCNC(=O)c2ccc(CS(=O)Cc3ccc(Cl)cc3)o2)cc1 (configuration not stated)	-8.6%	10.0%	.	2.2%	28.2µM*!
Cn1c(Cc2csc(N)n2)nnc1SCC(=O)NC1CCCCC1	24.5%	-6.9%	4.2%	-1.8%	39.8µM*
COC(=O)CCn1c(C)cc(C(=O)COc2ccccc2C(N)=O)c1C	7.2%	2.6%	8.8%	-5.3%	-13.1%
O=C1CC(Nc2ccc(N3CCOCC3)cc2)C(=O)N1C1CCCCC1 (configuration not stated)	-13.8%	-18.3%	-8.5%	-4.9%	39.8µM*
O=C(Nc1ccc2snnc2c1)N1CCOCC1	22.2%	2.4%	-0.3%	-1.2%	0.0%
Cc1cc(-c2ccc(C)c(S(=O)(=O)N3CCN(C(=O)c4ccco4)CC3)c2)on1	17.4%	-2.4%	-6.5%	5.8%	5.6%
Cc1ccccc1-c1nc(CS(=O)(=O)CC(=O)N(C)C2CCCCC2)c(C)o1	14.7%	-8.8%	-1.0%	-1.3%	8.91µM*
CCOC(=O)N1CCN(C(=O)CS(=O)(=O)Cc2nc(-c3ccccc3F)oc2C)CC1	-13.3%	-16.7%	-4.4%	4.1%	-29.7%
COCc1cc(=O)n2[nH]c(-c3ccco3)cc2n1	0.9%	0.7%	-19.4%	1.6%	-10.9%
CCc1nc2nc(C)cc(Nc3cc(Cl)ccc3C)n2n1	.	-6.0%	.	.	2.8%
Cc1ccc(O)cc1 (tested in a mixture with another compound)	.	0.7%	.	.	.
CC(CN1CCCC1)OC(=O)Cc1ccc(Cl)cc1 (configuration not stated)	2.3%	1.6%	?	-8.6%	-1.9%
O=C(NC1CCCCC1)C(c1cc2ccccc2o1)N1CCOCC1 (configuration not stated)	16.6%	-0.6%	.	.	.
CCn1c(CN2CCCCC2)nc2cc(NC(=O)c3ccc([N+](=O)[O-])cc3)ccc21	.	-4.2%	.	.	-3.7%
CCc1ccc2oc(-c3ccc(NC(C)=O)cc3)nc2c1	5.62µM*	-0.4%	-1.7%	-0.7%	-3.1%
CCN1CCN(c2cc(N3CCN(C(=O)c4ccco4)CC3)c3c4c(onc24)-c2ccccc2C3=O)CC1	-19.3%	-12.8%	?	-6.4%	7.08µM*
CCOC(=O)C1=C(N)OC2=C(C(=O)CCC2)C1c1cccs1 (configuration not stated)	4.3%	0.2%	12.6µM*	0.2%	-6.2%
SMILES	RE007 growth inh	TbPYK inhibitor	FBPA Giardia inh	LmPK inh	Sm TGR inh
Cc1ccc(NCCC(=O)c2cccc([N+](=O)[O-])c2)cc1	5.62µM*	-14.8%	-0.5%	-6.4%	0.398µM*
CCOC(=O)CC(=O)Nc1cc2ccc(OC)c(OC)c2cc1C(=O)OCC	-9.1%	3.3%	.	.	.
COC(=O)c1c(NC(=S)Nc2ccc(F)cc2[N+](=O)[O-])sc2c1CCCCC2	-8.5%	-6.5%	6.7%	1.7%	-3.8%
COc1ccc(/C(O)=C2/C(=O)C(=O)N(CCN(C)C)C2c2ccc(OC)c(OC)c2)c(C)c1 (configuration not stated)	3.1%	0.3%	-8.5%	1.3%	39.8µM*
O=C(C1=C(O)C(=O)N(c2ncccn2)C1c1cccc(Cl)c1)c1ccco1 (configuration not stated)	-16.8%	-0.5%	?	0.9%	44.7µM*
O=c1cc(-c2ccccc2)[nH]n1-c1ccccc1	13.3%	-3.1%	.	.	.
O=C(C1CCN(C2CC(=O)N(c3ccc(F)cc3)C2=O)CC1)N1CCOCC1 (configuration not stated)	50.1µM*	6.1%	0.9%	-11.6%	?
CC(C)N1C(=O)CC(Nc2cccc3cccc(N)c23)C1=O (configuration not stated)	-25.4%	-11.3%	?	-0.2%	?
CC(=O)n1cc(C(C[N+](=O)[O-])SCCN)c2ccccc21 (configuration not stated)	?	?	?	2.8%	8.91µM*
CCCCC(NC(=O)Cc1c(C)c2cc3c(C)c(C)oc3c(C)c2oc1=O)C(=O)O (configuration not stated)	16.1%	0.3%	4.5%	2.9%	1.7%
Cc1ccc(/C=C/C(=O)N2CCc3ccccc32)o1	-90.4%	20µM*	-6.9%	?	44.7µM*
CCOC(=O)c1cnc2ccc(C(=O)OC)cc2c1NCCCN1CCOCC1	-7.7%	-4.1%	-1.7%	3.8%	?
Oc1cc[c]([Hg][Cl])cc1	.	1.41µM*	.	.	.
Oc1ccc(Cl)cc1C1=Nc2ccccc2N=C(c2ccccc2)C1	.	0.0%	.	.	-3.1%
COc1ccc(C(=O)CCC(=O)Nc2cc(Cl)c(O)c(Cl)c2)cc1	-3.0%	5.5%	-20.3%	-2.0%	35.5µM*
c1ccc(CN(Cc2ccco2)C(c2ccncc2)c2nnnn2C2CCCC2)cc1 (configuration not stated)	-16.3%	-19.7%	?	1.4%	22.4µM*
COCCn1nnnc1C(c1cc2c(C)cc(C)cc2[nH]c1=O)N1CCCCCC1 (configuration not stated)	12.3%	-21.9%	9.1%	-4.3%	12.6µM*
Cc1cccc(NC(=O)c2cccc(C(=O)Nc3cccc(C)c3)c2)c1	2.4%	-13.7%	8.2%	0.0%	?
Cc1oc(-c2ccc3c(c2)OCCO3)cc1C(=O)O	?	?	3.9%	14.1µM*	?
Cc1ccc(NC(=O)c2ccoc2C)cc1C	-21.1%	-24.5%	-6.6%	14.1µM*	3.3%
Cc1cnc(C)c(N2CCN(Cc3nc(-c4cccc(F)c4F)oc3C)CC2)n1	0.5%	-2.5%	-2.0%	4.4%	35.5µM*
CC(C)(C)c1ccc(C(=O)N2CCN(S(=O)(=O)c3ccc(Br)s3)CC2)cc1	-4.7%	-1.9%	.	.	-2.9%
O=S(=O)(c1ccccc1)c1nc(-c2ccc(F)cc2)oc1N1CCCCCC1	.	-3.0%	.	.	-1.9%
CCCCCS(=O)(=O)c1oc(-c2cccs2)nc1S(=O)(=O)c1ccc(C)cc1	.	-8.1%	.	.	2.82µM*
